By inhibition is commonly meant the drop in the measured response relative to a control, in per cent.

We go through 104 molecules from PubChem BioAssay AID602385 (Sanford-Burnham Center for Chemical Genomics, 2012).

The structures appear in SMILES notation. Hit rate of the full screen: of about 2,300 compounds, about 180 (7.8%) were called active. The list is a sample of the results. Values without a mark were called inactive.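 Rule for the calls: active = average inhibition of at least 30% in the single-concentration confirmation test; inactive = the rest.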

DNA (cytosine-5)-methyltransferase 1 (Homo sapiens), sequence (P26358 504-1616 limits assumed): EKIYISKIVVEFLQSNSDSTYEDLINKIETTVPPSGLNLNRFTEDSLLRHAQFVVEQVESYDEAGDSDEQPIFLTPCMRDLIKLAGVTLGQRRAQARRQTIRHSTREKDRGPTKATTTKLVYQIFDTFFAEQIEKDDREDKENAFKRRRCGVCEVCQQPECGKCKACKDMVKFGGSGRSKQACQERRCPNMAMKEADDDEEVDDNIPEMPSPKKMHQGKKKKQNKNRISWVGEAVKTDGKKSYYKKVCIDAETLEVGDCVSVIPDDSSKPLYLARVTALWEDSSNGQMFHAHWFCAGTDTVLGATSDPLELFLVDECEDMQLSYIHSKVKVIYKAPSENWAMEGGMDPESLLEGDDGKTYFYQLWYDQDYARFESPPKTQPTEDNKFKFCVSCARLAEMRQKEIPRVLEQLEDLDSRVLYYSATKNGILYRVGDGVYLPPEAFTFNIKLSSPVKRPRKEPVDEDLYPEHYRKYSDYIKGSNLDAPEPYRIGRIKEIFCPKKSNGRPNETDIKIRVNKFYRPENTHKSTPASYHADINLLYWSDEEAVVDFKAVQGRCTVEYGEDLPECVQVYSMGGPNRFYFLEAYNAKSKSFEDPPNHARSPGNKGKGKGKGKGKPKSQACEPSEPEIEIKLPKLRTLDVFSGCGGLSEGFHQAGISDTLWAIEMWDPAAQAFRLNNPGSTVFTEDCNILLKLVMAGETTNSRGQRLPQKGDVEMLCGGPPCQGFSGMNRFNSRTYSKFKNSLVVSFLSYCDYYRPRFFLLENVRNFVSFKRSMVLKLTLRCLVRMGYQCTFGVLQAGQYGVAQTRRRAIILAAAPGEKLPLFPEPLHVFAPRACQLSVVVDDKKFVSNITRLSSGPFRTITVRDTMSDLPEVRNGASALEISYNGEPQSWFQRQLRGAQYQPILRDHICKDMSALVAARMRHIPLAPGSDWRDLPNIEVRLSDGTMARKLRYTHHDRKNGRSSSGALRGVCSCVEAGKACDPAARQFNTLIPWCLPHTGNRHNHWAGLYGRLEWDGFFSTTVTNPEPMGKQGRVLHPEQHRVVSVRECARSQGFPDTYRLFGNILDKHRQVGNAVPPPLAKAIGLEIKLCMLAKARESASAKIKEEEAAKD

The experiment addresses DNA (cytosine-5)-methyltransferase 1 (Homo sapiens) (UniProt P26358). The experiment can be described thus: DNMT1 methyltransferase inhibitor retest, confirmation, biochemical, molecular beacon, fluorescence, single concentration (AID 602385). The following applies: DNMT1 molecular beacon HinP1I cleavage, at 10 µM, active compounds read high.
On to `O=C(Cn1nnc(-c2ccccc2)n1)N/N=C/c1ccc(-c2ccc(Cl)cc2)o1`, for which the inhibition was 2.46%.
On to `COc1ccc(CC(=O)Nc2ccc(-c3nnc(-c4ccc(C)cc4)o3)cc2)cc1`, for which the inhibition was -0.08%.
`CC(=O)Nc1ccccc1Sc1ccc2c3c(cccc13)C(=O)N(c1ccc(C)cc1)C2=O`: the inhibition was 1.49%.
The result for `Cc1ccc(C(=O)NNC(=O)c2cc3cc4ccccc4nc3s2)cc1` reads 3.71%.
On to `CN(C)/C=C(/C(=O)c1ccc(Cl)cc1)S(=O)(=O)c1ccccc1`, for which the inhibition is 5.43%.
For the molecule `O=C(CN1CCCSc2ccccc21)N1CCN(S(=O)(=O)c2cccc(F)c2)CC1`, the inhibition was 2.39%.
Under `Cc1ccc2cc(C)c(N3CCC(C)CC3)nc2c1` stands 1.43%; under `CCN1CCN(Cc2nc3c(c(=O)n(C)c(=O)n3C)n2CC(=O)c2ccccc2)CC1`, 0.76%; under `COc1ccc2c(c1)c(=O)c(C(=O)c1ccc(Cl)cc1)cn2CC(=O)Nc1ccc(F)cc1`, 0.08%.
As for `Cc1ccc(N=C2NC(=O)/C(=C/C=C/c3ccco3)S2)cc1C`, the inhibition was 10.4%.
On to `CCCCNC(=O)CCn1c(=O)c2ccccc2n(Cc2cc(C)ccc2C)c1=O`, for which the inhibition was 2.63%.
Under `C=CC1=C(C(=O)O)N2C(=O)[C@@H](NC(=O)/C(=N\OCC(=O)O)c3csc(N)n3)[C@H]2SC1` stands 4.47%; under `Cc1ccc(-c2cc(C(=O)NCc3cn(C)nc3C)c3cc(Br)ccc3n2)cc1`, 8.12%.
Under `NC(CSC(c1ccccc1)(c1ccccc1)c1ccc(-c2ccccc2)cc1)C(=O)O` (centres undefined) stands 30.5% (active); under `COc1cc(-c2nnc(NC(=O)CS(=O)(=O)c3ccc(Cl)cc3)o2)cc(OC)c1OC`, 7.33%.
Under `Cc1ccc(CNC(=O)CSc2nnc3c(n2)[nH]c2ccc(F)cc23)cc1` stands 1.24%.
As to `Cc1onc(-c2ccccc2)c1C(=O)Nc1ccccc1C#N`, the inhibition is 1.14%.
The result for `O=C(CSc1nc2ccccc2c(=O)[nH]1)Nc1nc(-c2ccc(Br)cc2)cs1` reads 41.9% (active).
Turning to `CC1CN(C(=O)c2ccccc2NS(=O)(=O)c2cccc([N+](=O)[O-])c2)CC(C)O1` (centres undefined), the inhibition was 1.75%.
For the molecule `N#Cc1ccccc1CN1C(=O)S/C(=C/c2cccn2-c2cccc(C(=O)O)c2)C1=O`, the inhibition was 12.5%.
`CCOC(=O)N1CC=C2C(C#N)=C(N)C(C#N)(C#N)[C@H](c3cccs3)[C@H]2C1`: the inhibition was 9.81%.
In the case of `COc1ccc(OCC(=O)NNC(=O)c2ccc(-c3ccccc3)cc2)cc1`, the inhibition was 1.62%.
As for `CN(Cc1nc2ccc(F)cc2[nH]1)Cc1nc(CC2CC2)no1`, the inhibition is 4.53%.
As for `Cc1cc(O)c(C(=O)/C=C/c2c(F)c(F)c(F)c(F)c2F)c(=O)o1`, the inhibition is 15.6%.
Turning to `c1ccc2cc3c(NCCN4CCOCC4)ccnc3cc2c1`, the inhibition is 23.4%.
For the molecule `O=C(CCS(=O)(=O)c1ccc(Br)cc1)NCCc1ccc(Cl)cc1`, the inhibition is 3.33%.
For `O=C1CCCC(O)=C1C=NCCc1ccccc1`, the inhibition is 0.99%.
As for `O=C(Nc1cccc(F)c1)c1cc(-c2ccco2)nc2ccccc12`, the inhibition is 1.53%.
The result for `C=CC[C@@H](CC(=O)N[C@H](CO)Cc1ccccc1)C(=O)N[C@@H](COC(=O)[C@@H](CC=C)Cc1ccc(F)cc1)Cc1c[nH]c2ccccc12` reads 5.95%; that for `COc1ccc2sc(-c3ccc(S(C)(=O)=O)cc3)c(-c3ccc(C(N)=O)cc3)c2c1`, 2.28%; that for `COc1ccc(Br)cc1/C=N/Nc1ccc(S(=O)(=O)Nc2ccccc2C(=O)O)cc1[N+](=O)[O-]`, 97.7% (active).
The result for `C=CCn1c(=NC(=O)c2ccc(S(=O)(=O)N3CCCC3)cc2)sc2cc(NC(C)=O)ccc21` reads 1.72%; that for `C/C(=N\Nc1ccc(S(N)(=O)=O)cc1[N+](=O)[O-])c1cccs1`, 1.78%.
For `O=C(Nc1cccc(-c2nc3ccccc3[nH]2)c1)c1ccc(C(=O)Nc2cccc(-c3nc4ccccc4[nH]3)c2)cc1`, the inhibition is 7.67%.
Under `Cc1ccc(-c2nnc(-c3ccc(NC(=O)c4cccs4)cc3)o2)cc1` stands 3.86%; under `CCN1C(=O)c2cccc3c(N)ccc1c23`, 2.42%.
Turning to `CC(C)(C)NC(=O)CSC(=Nc1ccccc1F)NC#N`, the inhibition was 5.5%.
Under `O=C(COC(=O)/C=C/c1cn(-c2ccccc2)nc1-c1cccnc1)Nc1ccc(Cl)cc1Cl` stands 1.69%; under `CCOc1cc(CN2CCCC(CO)(Cc3ccc(F)cc3F)C2)ccc1OC` (centres undefined), 1.12%.
In the case of `COc1ccc(CC(=O)Nc2ccc(-c3nnc(-c4ccccc4)o3)cc2)cc1`, the inhibition was 3.13%.
On to `CN(CCOc1ccccc1)C(=O)c1cc(-c2ccco2)nc2ccccc12`, for which the inhibition was 3.76%.
Take `C=Cc1ccc(C(=O)N2CCCC(CCC(=O)N3CCN(c4ccccn4)CC3)C2)cc1` (centres undefined): the inhibition is 1.51%.
Regarding `O=C(c1ccc(CS(=O)(=O)c2ccccc2)o1)N1CCN(c2ccccc2)CC1`, the inhibition is 0.25%.
The result for `Oc1c(C(c2ccco2)N2CCC3(CC2)OCCO3)sc2ncnn12` (centres undefined) reads 1.28%; that for `CCN(C(=O)CSc1nc(N)cc(=O)[nH]1)C1CCS(=O)(=O)C1` (centres undefined), 4.21%; that for `COc1ccc2[nH]c(=O)c(-c3noc(-c4ccc(F)cc4)n3)cc2c1`, 0.63%.
In the case of `CSc1ccc(CNC(=O)c2ccc(NC(=O)C3=CSCCO3)cc2)cc1`, the inhibition is 5.27%.
Consider `CCNC(=O)C1CCCN(C(=O)c2cc(F)ccc2C)CC1` (centres undefined), for which the inhibition is 2.4%.
The result for `Cc1nnc(N/N=C/c2cccs2)[nH]c1=O` reads 2.68%; that for `CS(=O)(=O)c1ccc2c(c1)SC1=NC(=O)/C(=C/c3ccco3)C(=N)N12`, 16.9%.
On to `CCOC(=O)/C(C#N)=C/c1ccc(OCC(=O)Nc2ccccc2)c(OC)c1`, for which the inhibition is 4.96%.
On to `NC1=CC(=O)C(=O)c2cccnc21`, for which the inhibition was 58.8% (active).
With `COc1ccc(Cl)cc1NC(=O)CCS(=O)(=O)c1ccc(Br)cc1`, the inhibition was 21.9%.
Consider `O=C(CCNC(=O)c1ccccc1)NN=Cc1ccc(Br)o1`, for which the inhibition was 2.65%.
In the case of `Cc1ccc2[nH]c(=O)c(-c3nc4c(C)cccn4c3NCc3ccco3)cc2c1`, the inhibition was -1.18%.
Consider `NNc1cccc(C=Cc2ccccc2)cc1=O`, for which the inhibition was 1.25%.
Consider `CCC/C=C(\CCC)C(NC(=O)Cc1ccccc1)c1ccc(C(=O)OC)cc1` (centres undefined), for which the inhibition is 1.76%.
`COc1ccc(Cc2nnc(NC(=O)Cc3cccs3)s2)cc1`: the inhibition is 87.7% (active).
For `CC(C)(C)N(Cc1ccccc1)C(=O)c1ccncc1`, the inhibition is 0.76%.
The result for `COc1ccc(NC(=O)CN(C)C(=O)c2cc(C3CC3)nn2-c2ccccc2)cc1` reads -1%; that for `O=c1[nH]c(/C=C/c2cccc(Br)c2)nc2ccccc12`, 3.81%.
Consider `c1coc(-c2nc3nc4ccccc4n3nc2-c2ccco2)c1`, for which the inhibition was 0.83%.
On to `Cc1ccc(/C=C/C(=O)Nc2ccc([N+](=O)[O-])c(NC(=O)/C=C/c3ccc(C)o3)c2)o1`, for which the inhibition is 40.8% (active).
For the molecule `O=C(c1cccs1)N1CCC(c2nc3ccccc3s2)CC1`, the inhibition is 1.54%.
With `O=C(NNc1ccccn1)c1ccc(Cl)nc1`, the inhibition is 0.99%.
Turning to `O/N=C1\CC2(Cc3nonc31)OCCO2`, the inhibition was 2.08%.
Regarding `CCOc1cc(NC(=O)c2ccco2)c(OCC)cc1NC(=O)COc1ccccc1`, the inhibition was 0.94%.
The result for `c1ccc2cc3[nH]c(CN4CCCCC4)nc3cc2c1` reads 3.8%; that for `CC(=O)Nc1ccc(SCC(=O)NC(=O)c2ccc(Cl)cc2)cc1`, 2.15%.
Regarding `CC1(C(=O)NS(=O)(=O)c2ccccc2)CCN1C(=O)C/C=C/c1ccccc1` (centres undefined), the inhibition is 0.79%.
As to `CC1(C)Cc2nc3sc4c(SCC(=O)NC(c5ccccc5)c5ccccc5)ncnc4c3cc2CO1`, the inhibition was 2.65%.
Under `CCOc1ccccc1/C=c1\sc2nc(-c3ccco3)nn2c1=O` stands 5.32%; under `Cc1cc2nc(-c3ccco3)c(Cc3cccc(F)c3)n2c(C)c1Br`, 7.28%.
`O=C(Nc1nc(-c2ccco2)c(-c2ccco2)s1)c1ccco1`: the inhibition is 6.2%.
Turning to `CC(Oc1ccccc1)C(=O)Nc1oc(-c2ccco2)c(-c2ccco2)c1C#N` (centres undefined), the inhibition is 1.51%.
Take `COc1ccc(C(=O)/C=C/c2ccc(-c3ccccc3)cc2)cc1CSCC(=O)O`: the inhibition was 28.4%.
Turning to `Cc1ccccc1-n1cc(CNC(=O)CC2C(=O)NCCN2C/C=C/c2ccccc2)cn1` (centres undefined), the inhibition was 0.15%.
For the molecule `Cc1ccccc1NC(=O)CN1C(=O)N/C(=C\c2cccn2-c2cccc(C(=O)O)c2)C1=O`, the inhibition is 34.7% (active).
Under `O=C(COC(=O)c1ccccc1O)NCc1ccco1` stands 3.59%; under `Cc1ccc(Cc2cncc(O)c2)cc1S(=O)(=O)O`, 2.5%; under `COc1cccc(C(=O)Nc2ccc(N3CCCC3)cc2)c1`, 20.5%.
In the case of `COc1ccc(NC(=O)CCn2ccnc2)c(OC)c1`, the inhibition is 3.76%.
On to `C=CCn1c(=S)[nH]c2scc(-c3ccco3)c2c1=O`, for which the inhibition was 8.63%.
Under `C=C(C)C(=O)Nc1cccc(C2=NOC3(C2)C[C@H](C(N)=O)N(C(=O)C(c2ccccc2)c2ccccc2)C3)c1` (some centres undefined) stands 20.2%; under `CCOc1ccc(CN2CCC(n3nccc3NC(=O)C3CC3)CC2)cc1CO`, 4.07%.
Under `COc1ccc(-n2c(SCC(=O)Nc3sc4c(c3C#N)CCCC4)nnc2-c2ccc(O)cc2)cc1` stands 18.9%; under `CCOC(=O)C(NC(=O)CC(C)C)(Nc1sc2c(c1C(N)=O)CCCC2)C(F)(F)F` (centres undefined), 38.7% (active).
Under `CCc1nn(-c2cc(Oc3cccc4ccccc34)nc(-c3ccccc3)n2)c(N)c1C#N` stands -0.43%.
Consider `CCOC(=O)c1c(NC(=S)NC(=O)/C=C/c2cccs2)sc(C)c1C`, for which the inhibition is 0.76%.
`COc1ccc(OC)c(NC(=O)c2cc(-c3cc(F)ccc3OCC3CCCO3)n[nH]2)c1` (centres undefined): the inhibition is 3.2%.
For `CC(=O)c1ccc(NC(=O)c2ccc3c(Cl)c4c(nc3c2)CCCC4)cc1`, the inhibition is 2.16%.
Consider `CCCCCCc1cc2cc(-c3nnc(-c4ccccc4)o3)c(=O)oc2cc1O`, for which the inhibition is 1.72%.
Turning to `O=C(COC(=O)CCC(=O)c1cccs1)NCc1ccco1`, the inhibition is 3.72%.
The result for `CCOC(=O)c1cccc(NC(=O)C2CCCN(S(=O)(=O)c3cnc[nH]3)C2)c1` (centres undefined) reads 1.94%; that for `O=C(CCN1C(=O)C2C3C=CC(C3)C2C1=O)Nc1ccccc1F` (centres undefined), 1.42%.
`O=C(COC(=O)c1ccc(F)cc1F)Nc1ncccn1`: the inhibition is 2.67%.
The result for `CCc1ccc(NC(=O)CS(=O)CC(=O)NCCCc2ccccc2)cc1` (centres undefined) reads 2.37%; that for `O=C(COc1ccc([N+](=O)[O-])cc1)Nc1ccc(N2CCCC2)cc1`, 6.61%; that for `COc1ccc(C(=O)OCC(=O)Nc2cccc(C(C)=O)c2)cc1OC`, 5.6%.
In the case of `COc1ccc(/C=C2\SC(=N)N(c3ccc(F)cc3)C2=O)cc1`, the inhibition was -0.37%.
For `O=C(COc1ccc(/C=N/NC(=O)c2ccc(O)cc2)cc1)Nc1ccc([N+](=O)[O-])cc1`, the inhibition was 39.5% (active).
As for `Nc1cc2c(cc1Br)-c1ccc(F)cc1C2=O`, the inhibition was -0.64%.
For `O=C(Oc1ccc(-c2nc(-c3ccccn3)no2)cc1)c1ccccc1`, the inhibition is 29%.
Consider `COC(=O)CCCCC1=CCC2C(=O)C=C(O)C2C1` (centres undefined), for which the inhibition is 13.6%.
